Structures are written as SMILES. A number with no mark means an inactive call. Calls of active or inactive are those of the source.

Experimental findings from PubChem BioAssay are described below.

A short description of the assay: plasmodial surface anion channel blockers, osmotic lysis – cell-based, P. falciparum Indochina, OD700, 1 h, primary screen (AID 1154). The following applies: P. falciparum Indochina infected RBC osmotic lysis, higher = more signal, called active from +8 up or from −8 down.
Regarding `CC#CCOCCC=C1c2ccccc2[C@@H](OC)[C@@H]1C`, the z-score was 1.25.
For the compound `CCO[C@H](c1cc(OC)cc([N+](=O)[O-])c1OC)[C@H](C)[C@@H](OC)[C@H](C)C=CCC(=O)OC`, the z-score was 2.26.
For `O=C1[C@H]2[C@H]3[C@H](O)[C@H](O)CC(=NOC[C@@H](O)COCc4ccco4)[C@@H]3CC[C@H]2C(=O)N1c1cccc(Oc2ccccc2)c1`, the z-score is 2.27.
Consider `COC(=O)[C@@H]1CC[C@H](C)[C@@H](c2ccc(Br)cc2)N1C[C@@H](O)CN=[N+]=[N-]`, for which the z-score was 1.87.
With `CCOC(=O)[C@H](Cc1ccccc1)NC(=O)CCC1CC(OC(=O)NCc2cccc3ccccc23)CC2(CCCC(COC(=O)NCC3CCCCC3)O2)O1` (stereo partly specified), the z-score was 1.78.
As for `C#CCCCON=C1[C@H]2CCn3c(=O)n([C@@H](CC)c4ccccc4)c(=O)n3[C@H]2[C@H](O)[C@@H]2O[C@H]12`, the z-score was 0.957.
Turning to `C[C@@H]1C=CCC(=O)OC[C@H](C)C(=O)N[C@@H](Cc2ccccc2)C(=O)OC1`, the z-score was 0.296.
Take `Cc1ccc2[nH]c3nc(CCCn4ccnc4-c4ccccc4)nnc3c2c1`: the z-score is 8.16 (active).
In the case of `CC(CCN1CCc2nc(-c3ccccc3)c(-c3ccccc3)cc2C1)=NO[C@@H](C)c1cc(-c2c(C)cc(C)cc2C)no1` it was -0.0185.
Next, `O=C1[C@H]2CCn3c(=O)n(Cc4cc5c(cc4Cl)OCO5)c(=O)n3[C@H]2[C@H](O)[C@@H]2O[C@H]12`: 0.439.
In the case of `CCCNC(=O)OC[C@H]1O[C@H](CCON=C[C@@H](NS(=O)(=O)c2ccc(C)cc2)[C@H](C)C=CCC(=O)OC)C=C[C@@H]1Oc1ccc(OC)cc1`, the z-score was 5.01.
